The whole screen tested about 2,400 compounds, of which about 750 (31%) were called active.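 How the source made its calls: active means median signal gain over dofetilide-blocked control wells reaching their mean plus 3 SD, so readout 1 at least 0; inactive means the rest.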 The list shows a part of the results.
target: Voltage-gated inwardly rectifying potassium channel KCNH2 (Homo sapiens) (UniProt Q12809); assay: hERG protection against dofetilide inhibition, confirmation, cell-based, thallium flux, duplicate retest, dofetilide IC70 (AID 1835); details: hERG cell line, FluxOR thallium flux, dofetilide-blocked; at 10 µM; active compounds read high
Sequence (Q12809 whole entry, looked up): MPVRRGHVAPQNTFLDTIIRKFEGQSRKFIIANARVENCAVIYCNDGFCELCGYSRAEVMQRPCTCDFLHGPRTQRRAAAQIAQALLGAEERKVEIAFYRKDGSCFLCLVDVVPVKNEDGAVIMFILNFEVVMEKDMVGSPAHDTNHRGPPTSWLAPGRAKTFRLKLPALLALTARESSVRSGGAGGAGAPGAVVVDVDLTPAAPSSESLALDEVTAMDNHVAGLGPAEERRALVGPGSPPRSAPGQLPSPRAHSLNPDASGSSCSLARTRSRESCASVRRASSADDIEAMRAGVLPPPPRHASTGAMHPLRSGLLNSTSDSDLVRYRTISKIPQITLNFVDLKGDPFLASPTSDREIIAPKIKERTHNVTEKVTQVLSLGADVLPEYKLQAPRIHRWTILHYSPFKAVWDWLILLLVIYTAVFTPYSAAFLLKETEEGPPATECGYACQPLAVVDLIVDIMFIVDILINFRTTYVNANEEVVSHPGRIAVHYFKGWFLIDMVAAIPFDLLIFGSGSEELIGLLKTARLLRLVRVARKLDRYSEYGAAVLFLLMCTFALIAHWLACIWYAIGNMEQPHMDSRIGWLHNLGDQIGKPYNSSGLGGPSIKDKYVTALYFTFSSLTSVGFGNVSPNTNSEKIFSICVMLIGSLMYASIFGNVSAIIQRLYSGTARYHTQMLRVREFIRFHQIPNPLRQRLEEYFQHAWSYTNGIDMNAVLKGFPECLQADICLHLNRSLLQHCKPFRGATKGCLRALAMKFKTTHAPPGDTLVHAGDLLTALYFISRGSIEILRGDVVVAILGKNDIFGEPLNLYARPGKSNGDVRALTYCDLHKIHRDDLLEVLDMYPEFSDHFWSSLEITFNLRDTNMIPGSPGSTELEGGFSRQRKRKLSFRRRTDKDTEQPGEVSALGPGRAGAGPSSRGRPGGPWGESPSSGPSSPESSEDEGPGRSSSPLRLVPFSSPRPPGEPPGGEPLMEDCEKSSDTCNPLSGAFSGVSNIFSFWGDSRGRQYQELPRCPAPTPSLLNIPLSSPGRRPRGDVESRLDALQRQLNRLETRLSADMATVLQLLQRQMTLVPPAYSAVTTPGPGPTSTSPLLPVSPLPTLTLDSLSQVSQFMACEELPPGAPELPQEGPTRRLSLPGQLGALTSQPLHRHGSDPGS

SMILES	activity increase over dofetilide control, less the hit threshold
O=C(CCC(=O)Nc1ccccc1)NNC(=O)c1ccco1	-12% (inactive)
O=C(CSc1ccccc1)N1CCN(S(=O)(=O)c2cccs2)CC1	-10% (inactive)
O=c1c(O)c(-c2cccs2)oc2ccccc12	62% (active)
O=C1CN(C(=O)COc2ccccc2F)c2ccccc2N1	-17% (inactive)
CN1/C(=C/C=C(C#N)C#N)C=Cc2ccccc21	66% (active)
CC1=NN(c2ccccc2)C(=O)C1C(=O)c1ccc(Cl)cc1 (centres undefined)	-5% (inactive)
COc1ccc(S(=O)(=O)Nc2ccc(O)c3ccccc23)cc1	-21% (inactive)
C/C(Nc1cccc(F)c1)=C(/C#N)C(N)=O	2% (active)
O=C(CN1C(=O)S/C(=C\c2cccs2)C1=O)Nc1ccc(O)c(C(=O)O)c1	-3% (inactive)
Cc1ccccc1C(=O)Nc1nc(=S)ss1	39% (active)
COc1ccccc1C(=O)COC(=O)c1ccc(-n2cnnn2)cc1	-21% (inactive)
COc1ccc2nc(-n3c(O)c(C4=c5ccccc5=NC4=O)[nH]c3=S)sc2c1	-14% (inactive)
COC(=O)C1=NN(C(=O)c2ccc(C)cc2)C(O)(c2ccc(Cl)cc2)C1 (centres undefined)	92% (active)
CCOC(=O)c1sc(NC(=S)NC(=O)c2ccccc2)nc1C	36% (active)
c1ccc(Cn2ncc3c(N4CCN(C(c5ccccc5)c5ccccc5)CC4)ncnc32)cc1	-7% (inactive)
OC(CCN1CCOCC1)c1ccccc1 (centres undefined)	-20% (inactive)
COc1ccc(CNC(=O)C(=O)c2cn(CC(=O)N3CCCC3)c3ccccc23)cc1	-21% (inactive)
Cn1cnnc1SCC(=O)NCc1ccccc1	-20% (inactive)
C=C(C)CSc1nc(N)cc(=O)[nH]1	-4% (inactive)
Cc1ccc(S(=O)(=O)N(C)C)cc1NC(=S)NC(C)CCCC(C)C (centres undefined)	-30% (inactive)
CCOC(=O)C1CCN(C(=O)COC(=O)c2nn(C)c(=O)c3ccccc23)CC1	-23% (inactive)
CCOC(=O)C1=C(N)Oc2cc(O)ccc2C1c1cccnc1 (centres undefined)	-12% (inactive)
COCCCNC(=O)CCc1nnc(Cc2ccc(-c3ccccc3)cc2)o1	-16% (inactive)
COc1cc2c(cc1OC)CN(C(=O)c1ccc3nc[nH]c3c1)CC2	-2% (inactive)
Cc1cc(=O)oc2cc(OCC(=O)OCC(=O)NC(C)C)ccc12	-22% (inactive)
O=c1[nH]c2ccccc2nc1C(F)(F)C(F)F	-11% (inactive)

SMILES	activity increase over dofetilide control, less the hit threshold
CCNC(=O)NC1c2ccccc2CSc2ccccc21 (centres undefined)	-19% (inactive)
Cc1c(-c2ccccc2)sc2nc[nH]c(=S)c12	52% (active)
Cc1cc(C(=O)NCCN2C(=O)S/C(=C\c3cccs3)C2=O)ccc1[N+](=O)[O-]	-1% (inactive)
CC1CCN(C(=S)NC(=O)c2cccc([N+](=O)[O-])c2)CC1	15% (active)
COc1ccc(CCNC(=O)c2cc3ccccc3oc2=O)cc1	-8% (inactive)
O=[N+]([O-])c1ccc(O)c2ncccc12	-8% (inactive)
O=C(Nc1cccc(Br)c1)C1CCCC1	-11% (inactive)
Cc1cnc(NC(=O)CN2CCN(c3ccccc3F)CC2)s1	-5% (inactive)
Cc1cc(NC(=O)CSc2ccc3nnc(-c4cccs4)n3n2)no1	-17% (inactive)
FC(F)c1nnc2c(Cl)cc(C(F)(F)F)cn12	-11% (inactive)
CN(C(=S)NC(=O)c1ccccc1Br)C1CCCCC1	1% (active)
O=C(CSc1cccc2cccnc12)N/N=C/c1cccnc1	-19% (inactive)
O=C(CN1C(=O)COc2ccccc21)NCCCN1CCOCC1	-2% (inactive)
Cc1ccc(-c2csc(=S)[nH]2)cc1	95% (active)
N#C/C(=N/Nc1ccc([N+](=O)[O-])cc1)C(=N)N1CCCCC1	-20% (inactive)
S=c1nc(-c2ccccc2)[nH]n1-c1ccccc1	54% (active)
Cc1cccc(N2C(=O)C(O)=C(C(=O)c3cccs3)C2c2cccc(Oc3ccccc3)c2)n1 (centres undefined)	-12% (inactive)
CCOC(=O)C1CCCCN1Cc1ccc(F)cc1 (centres undefined)	-14% (inactive)
Cc1nc(NCCc2ccc(S(N)(=O)=O)cc2)c2c(C)c(C)sc2n1	2% (active)
CC(Oc1ccc(Cl)cc1Cl)C(=O)Nc1cccnc1 (centres undefined)	-23% (inactive)
CC(=O)c1c(C)c2c(n1CCN(C)C)CCCC2	2% (active)
CCCCCCn1c(-c2cccs2)n[nH]c1=S	-8% (inactive)
COc1cc(NS(=O)(=O)c2ccc(NC(=S)Nc3ccccc3)cc2)nc(OC)n1	-26% (inactive)
CCc1nccn1S(=O)(=O)c1ccc2ccc(C)cc2c1	-15% (inactive)
CC(=O)Cn1c(=O)c2c(nc3n2CCCN3Cc2ccccc2)n(C)c1=O	-13% (inactive)
Cc1ccc(NC(=O)CN2C(=O)S/C(=C\c3ccc(-c4cccc(C(=O)O)c4C)o3)C2=O)cc1	25% (active)

SMILES	activity increase over dofetilide control, less the hit threshold
COc1cc(OC)c(C2=NOC(C(=O)Nc3ccc4c(c3)OCO4)C2)cc1Cl (centres undefined)	-21% (inactive)
C/C(=N/NC(=O)c1sc(NS(=O)(=O)c2ccccc2)nc1C)c1sc(N)nc1C	-15% (inactive)
C=CCNC(=S)NC(=O)c1ccc(C)c(Br)c1	-8% (inactive)
COCc1cc(C)nc(OCC(=O)N/N=C/c2ccc(-c3cc([N+](=O)[O-])ccc3Cl)o2)c1C#N	-7% (inactive)
Cn1nnnc1Sc1ncnc2scc(-c3ccc(F)cc3)c12	-12% (inactive)
Oc1ccc(/C=N/Nc2nccnc2Cl)c(O)c1	8% (active)
Cc1ccc(NC(=O)c2ccc3c(c2)OCO3)cc1Cl	-10% (inactive)
CCCN(Cc1ccccc1)C(=S)NC(=O)c1ccccc1[N+](=O)[O-]	52% (active)
O=C(C[n+]1ccccc1)N/N=C/c1ccc(Cl)c(Cl)c1	-13% (inactive)
Nn1c(SCC(=O)Nc2ccc(F)cc2)nnc1C1CCCCC1	-24% (inactive)
CCOc1ccccc1CNC(=O)CNC(=O)c1cccs1	-24% (inactive)
Cc1cc(SC#N)cc(C)c1NC(=O)CCl	-1% (inactive)
CC1CCc2sc(-c3n[nH]c(=S)o3)cc2C1 (centres undefined)	9% (active)
Cc1cc(C(=O)NNC(=O)c2cccs2)nn1C(C)(C)C	-1% (inactive)
CN(C(=S)NC(=O)c1ccc(Cl)cc1)C1CCCCC1	-3% (inactive)
CC(NC(=O)CCNC(=O)c1ccco1)c1ccc(F)cc1 (centres undefined)	-5% (inactive)
COc1ccc(N2C(=O)CCC(C(=O)O)C2c2ccc(F)cc2)cc1 (centres undefined)	-5% (inactive)
C=Cc1ccc(Cn2c(=O)n(CCCOC)c(=O)c3sccc32)cc1	-14% (inactive)
O=[N+]([O-])c1ccc(Cl)c(/C=N/Nc2nc(N3CCOCC3)nc(N3CCOCC3)n2)c1	-18% (inactive)
Cc1c(C(=O)NNC(=O)c2ccncc2)oc2ccc(Br)cc12	-12% (inactive)
O=C(COc1ccc(Br)cc1Br)NC(=S)N1CCCc2ccccc21	6% (active)
S=c1nc(SCc2ccccc2)[nH]c2ccccc12	100% (active)
CN(C(=S)NC(=O)c1ccccc1)C1CCCCC1	16% (active)
Cc1nn(C)c(C(=O)NC(=S)Nc2ccccc2Br)c1Cl	27% (active)
CC1CCCC(C(=O)OCc2ccccc2)N1 (centres undefined)	-3% (inactive)
Cc1ccc(C(C)C)cc1OCC(=O)Nc1ccc(N2CCCCC2)cc1	-11% (inactive)

SMILES	activity increase over dofetilide control, less the hit threshold
O=S(=O)(NC(=S)NC1CCCCC1)c1ccc(Br)cc1	12% (active)
Cc1nn(C(=O)CNC(=O)c2ccccc2)c(C)c1C	-17% (inactive)
Cc1ccc(C(=O)CC(=O)c2cccc(F)c2)c(O)c1	1% (active)
C/C(=N\Nc1nc2ccccc2nc1C)c1ccccc1O	10% (active)
S=c1nn[nH]n1C12CC3CC(CC(C3)C1)C2	27% (active)
COC(=O)c1cc(-c2ccc(C)cc2)n[nH]1	-17% (inactive)
Cc1cc2nccc(-c3ccc(Cl)cc3Cl)n2n1	-3% (inactive)
Cc1ccc(NC(=O)CCc2nc3sc4c(c3c(=O)[nH]2)CCCC4)c(Br)c1	-17% (inactive)
N#Cc1c(N)c(C(=O)c2ccccc2)n2ccccc12	-2% (inactive)
C/C(=N\NC(=O)CSc1nc2ccccc2o1)c1ccc(O)cc1	-15% (inactive)
CC(=O)N1CCc2cc(S(=O)(=O)N3c4ccccc4CC3C)ccc21 (centres undefined)	-14% (inactive)
Cc1sc2ncnc(SCC(=O)c3ccc(O)cc3O)c2c1C	2% (active)
COc1ccc(C(=O)O/N=C(\N)c2ccccn2)cc1[N+](=O)[O-]	-11% (inactive)
Cc1cc(OCC(=O)Nc2cc(S(=O)(=O)N3CCOCC3)ccc2N2CCCC2)ccc1C(C)C	-7% (inactive)
COc1ccc(/C(C)=N/Nc2ccc(C(=O)O)cc2)c(OC)c1	-12% (inactive)
NNC(=O)CNc1ccccc1Cl	-9% (inactive)
c1ccc(-c2csc(Nc3ccc4c(c3)OCCO4)n2)cc1	-17% (inactive)
O=C(/C=C/c1ccccc1)c1cc(Br)ccc(=O)c1O	19% (active)
Cc1nonc1OCCNc1ccc([N+](=O)[O-])cc1	-2% (inactive)
CCNC(=S)Nc1scc(-c2ccccc2)c1C(=O)OCC	5% (active)
COCCn1c(SCC(=O)Nc2cc(C)cc(C)c2)nc2ccccc2c1=O	-9% (inactive)
C/C(=C/CCC(C)C1CCC2(C)C3CCC4C(C)(C)C(=O)CCC4(C)C3=CCC12C)C(=O)O (centres undefined)	15% (active)
CC(=O)Nc1ccc(S(=O)(=O)NC2(C(F)(F)F)C(=O)Nc3c2c(=O)[nH]c(=O)n3C)cc1 (centres undefined)	-10% (inactive)
CC1CCCN(C(=O)COC(=O)c2cc(-c3cccs3)nn2-c2ccccc2)C1 (centres undefined)	-29% (inactive)
CCn1c(=S)[nH]c2sc3c(c2c1=O)CCCCC3	107% (active)
COc1ccc(Cc2c(O)nc(SCC(=O)NC(C)(C)C)[nH]c2=O)cc1	-17% (inactive)

Reference: PubChem BioAssay AID1835 (Johns Hopkins Ion Channel Center, 2009)
